Test results from ChEMBL document CHEMBL1157539, “Thousands of chemical starting points for antimalarial lead identification” (Nature, 2010).

Legend:
Type in all cases: functional
[1] = system: Plasmodium falciparum; test: GSK_TCMDC: Inhibition of Plasmodium falciparum 3D7 in whole red blood cells, using parasite LDH activity as an index of growth. Test compounds present at 2uM
[2] = system: Plasmodium falciparum; test: GSK_TCMDC: Inhibition of Plasmodium falciparum Dd2 in whole red blood cells, using parasite LDH activity as an index of growth. Test compounds present at 2uM
[3] = system: HepG2; test: GSK_TCMDC: Percent inhibition of human HepG2 cell line. Test compounds present at 10uM.

SMILES | Inhibition [1] [%] | Inhibition [2] [%] | Inhibition [3] [%]
COc1ccc(NC(=O)CCNc2cc(C)nc(NCCOc3ccccc3)n2)cc1.O=C(O)C(F)(F)F | 96 | 2 | 0
CCc1cn2c3c(cc(C(=O)N[C@@H](Cc4ccccc4)[C@H](O)CNCc4ccc(C)cc4)cc13)N(C)S(=O)(=O)CC2.O=CO | 99 | 98 | 0
COc1ccc(-c2ccc(NC(=O)c3cccc(Cl)c3)cc2)cc1CN1CCN(C)CC1.O=C(O)C(F)(F)F | 90 | 33 | 42
COc1ccc(-c2ccc(NC(=O)c3cccc(F)c3)cc2)cc1CNC(C)C.O=C(O)C(F)(F)F | 97 | 14 | 17
CN1CCN(CC(=O)Nc2ccc(-c3cccc(-c4nc5cc(F)ccc5[nH]4)c3)cc2)CC1 | 100 | 100 | 18
Br.CC=CCON1C(=N)NC(=N)NC1(C)C | 94 | 1 | 57
CC(O)C1CCCCN1C(=O)c1cccc(-c2cccc(-c3nc4ccccc4[nH]3)c2)c1 (stereo not drawn) | 99 | 76 | 20
Cc1ccc(C)c2sc(N(CCCn3ccnc3)C(=O)c3ccco3)nc12.Cl | 96 | 63 | 28
Cc1ccc(C(=O)Nc2ccc(Nc3ccnc4cc(-c5ccncc5)ccc34)cc2O)cc1 | 97 | 100 | 14
CC(C)(C)c1ccc(CN2CCC(CNC(=O)c3cc(-c4cccc(F)c4)cs3)C2)cc1.O=C(O)C(F)(F)F (stereo not drawn) | 100 | 55 | 32
Cc1cccc2nc(-c3ccc(-c4ccc(NC(=O)NCc5cccc(F)c5)cc4)cc3)[nH]c12 | 97 | 12 | 46
COc1ccc(CNCCCCCNCc2ccc(Cl)c(Cl)c2)cc1Cl | 98 | 43 | 42
O=C(NCC1CCN(C/C=C/c2ccccc2)CC1)Nc1ccc(Oc2ccccc2)cc1 | 83 | 11 | 40
COCC(C)n1c(C)cc(C(=O)CSc2nnc(Nc3ccccc3)s2)c1C (stereo not drawn) | 97 | 98 | 0
CCCN(CC1CC1)c1ncc(-c2ccccc2CNCc2ccccc2O)cn1 | 100 | 98 | 4
COc1ccccc1NC(=O)CSc1nc2cccnc2n1-c1ccccc1OC | 94 | 91 | 0
Clc1ccc(CNc2ccnc(NCc3ccc4c(c3)OCCCO4)n2)c(Cl)c1 | 94 | 20 | 50
CCc1cc(Cc2cnc(N)nc2N)cc(CC)c1OC | 90 | 12 | 3

SMILES | Inhibition [1] [%] | Inhibition [2] [%] | Inhibition [3] [%]
FC(F)(F)c1ccc2[nH]c(-c3ccc(-c4cccc(CNCCc5cccnc5)c4)s3)nc2c1.O=C(O)C(F)(F)F | 100 | 98 | 26
COc1ccc2c(c1)CCCC2NCCCCNC(=O)c1ccc(NC(=O)c2ccc(Cl)cc2)cc1 (stereo not drawn) | 100 | 49 | 27
Cn1nccc1C(=O)NCCNCc1ccc(-c2ccc(-c3nc4cc(F)ccc4[nH]3)cc2)cc1.O=C(O)C(F)(F)F | 100 | 98 | 28
Cc1ccc(F)cc1S(=O)(=O)N1CCCCC(c2ccc(C(F)(F)F)cc2)=N1 | 82 | 75 | 8
COc1cc(Cc2cnc(N)nc2N)cc(OC(C)C)c1OC | 91 | 15 | 10
Cn1cncc1CNCc1ccc(-c2cccc(-c3nc4ccccc4[nH]3)c2)cc1.O=C(O)C(F)(F)F | 100 | 92 | 19
CCS(=O)(=O)O.Cc1cc(NC(=O)NC(=N)N)ccc1Cl | 100 | 15 | 11
Cc1ccc2nc3c(cc(C(=O)NCCc4ccccc4)c(=N)n3CCCOC(C)C)c(=O)n2c1 | 96 | 12 | 15
O=C(/C=C/c1ccc(Cl)c(Cl)c1)NCCCCCN1CCC(CCNC(=O)/C=C/c2ccccc2F)CC1 | 94 | 1 | 47
CCN(CC)c1ccc(C(=O)Cn2ccc(=N)cc2)cc1 | 84 | 64 | 92
COc1cccc(CNC[C@@H](O)[C@H](Cc2ccccc2)NC(=O)c2cc(OC(C)C)cc(N3CCCCS3(=O)=O)c2)c1.Cl | 95 | 49 | 8
CN1CCC(NCc2cccc(-c3ccc(S(=O)(=O)NCc4ccccc4)c(F)c3)c2)CC1.O=C(O)C(F)(F)F | 99 | 99 | 94
Clc1ccc(CNc2nc(NCCc3c[nH]cn3)nc(NC3CCCCC3)n2)cc1 | 100 | 1 | 0
COc1ccc(C2CCN(C#N)C2)cc1OC1CCCC1 (stereo not drawn) | 100 | 97 | 9
O=C(O)C(F)(F)F.O=S(=O)(NCCN1CCCC1)c1cccc(-c2ccc(CNC3Cc4ccccc4C3)cc2)c1 | 99 | 74 | 79
Cc1cc(=NN=Cc2ccc(F)cc2)c2cccc(C)c2[nH]1 | 100 | 99 | 7
CN1CCc2cc(I)c(O)cc2C1Cc1ccccc1Cl.Cl (stereo not drawn) | 98 | 96 | 0
C#CCN(Cc1cc2c(=O)[nH]c(N)nc2cc1C)c1ccc(C(=O)N[C@@H](CCC(=O)O)C(=O)O)cc1 | 92 | 74 | 28
